# Key:
# Experiment in all cases: DAPPL (digital affinity profiling via proximity ligation, sequencing); 10 mM Tris-HCl pH 7.5, 50 mM NaCl, 1 mM DTT, 4% glycerol, room temperature, 30 min; GST-TFs on glutathione beads, 16-mer random dsDNA library, 0.1% formaldehyde crosslink after washing; high values mean tight binding
# [1] = target: T1, FEV (Homo sapiens, UniProt Q99581 1-238); conditions: protein: recombinant; tags: N-terminal GST; dsDNA, one strand shown
# T1 sequence: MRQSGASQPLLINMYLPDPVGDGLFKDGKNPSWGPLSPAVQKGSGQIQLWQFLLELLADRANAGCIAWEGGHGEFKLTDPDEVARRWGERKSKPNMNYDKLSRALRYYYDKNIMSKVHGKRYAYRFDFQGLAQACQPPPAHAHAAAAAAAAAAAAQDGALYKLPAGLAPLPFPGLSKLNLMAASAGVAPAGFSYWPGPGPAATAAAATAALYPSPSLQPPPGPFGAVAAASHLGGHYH
# Method in brief: (§1)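 Each value of binding signal is a hexamer's read frequency for a factor divided by the same hexamer's frequency in the tag-only sample. Barcoded, bead-captured GST fusions of human transcription factors made in yeast were pooled with that sample and incubated with 200 nmole of a random double-stranded 16-mer DNA library in Tris/NaCl/DTT/glycerol buffer at room temperature for 30 min. Washing, 0.1% formaldehyde crosslinking, proximity ligation, PCR and Illumina NextSeq500 sequencing followed.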
# [2] = target: ETV5 (Homo sapiens, UniProt P41161 1-510); conditions: protein: recombinant; tags: N-terminal GST; dsDNA, one strand shown
# Method in brief: as §1
# [3] = target: HSF1 (Homo sapiens, UniProt Q00613 1-529); conditions: protein: recombinant; tags: N-terminal GST; chain copies: 3; dsDNA, one strand shown
# Method in brief: as §1
# [4] = target: T2, SPIC (Homo sapiens, UniProt Q8N5J4 1-248); conditions: protein: recombinant; tags: N-terminal GST; dsDNA, one strand shown
# T2 sequence: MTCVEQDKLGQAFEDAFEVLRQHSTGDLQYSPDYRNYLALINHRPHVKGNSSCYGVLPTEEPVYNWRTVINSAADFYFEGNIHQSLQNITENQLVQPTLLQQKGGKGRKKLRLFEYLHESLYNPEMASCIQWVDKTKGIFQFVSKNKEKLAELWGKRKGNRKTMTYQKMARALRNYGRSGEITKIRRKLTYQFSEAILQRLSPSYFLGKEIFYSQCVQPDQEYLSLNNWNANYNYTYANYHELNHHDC
# Method in brief: as §1
# [5] = target: ELF4 (Homo sapiens, UniProt Q99607 1-663); conditions: protein: recombinant; tags: N-terminal GST; dsDNA, one strand shown
# Method in brief: as §1
# [6] = target: T3, ELK4 (Homo sapiens, UniProt P28324-2 1-405); conditions: protein: recombinant; tags: N-terminal GST; dsDNA, one strand shown
# T3 sequence: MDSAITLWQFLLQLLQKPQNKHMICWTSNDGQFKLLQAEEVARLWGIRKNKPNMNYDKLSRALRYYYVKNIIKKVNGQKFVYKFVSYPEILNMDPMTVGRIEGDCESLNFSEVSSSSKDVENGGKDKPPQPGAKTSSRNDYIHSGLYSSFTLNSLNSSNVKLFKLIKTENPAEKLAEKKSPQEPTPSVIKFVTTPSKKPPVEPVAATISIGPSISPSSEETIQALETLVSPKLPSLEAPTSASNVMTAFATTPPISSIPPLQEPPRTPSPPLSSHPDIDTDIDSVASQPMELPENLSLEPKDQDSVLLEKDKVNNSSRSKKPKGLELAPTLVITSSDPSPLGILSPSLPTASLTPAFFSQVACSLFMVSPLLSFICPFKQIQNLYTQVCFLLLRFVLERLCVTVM
# Method in brief: as §1
# [7] = target: T4, ETV2 (Homo sapiens, UniProt O00321 1-342); conditions: protein: recombinant; tags: N-terminal GST; dsDNA, one strand shown
# T4 sequence: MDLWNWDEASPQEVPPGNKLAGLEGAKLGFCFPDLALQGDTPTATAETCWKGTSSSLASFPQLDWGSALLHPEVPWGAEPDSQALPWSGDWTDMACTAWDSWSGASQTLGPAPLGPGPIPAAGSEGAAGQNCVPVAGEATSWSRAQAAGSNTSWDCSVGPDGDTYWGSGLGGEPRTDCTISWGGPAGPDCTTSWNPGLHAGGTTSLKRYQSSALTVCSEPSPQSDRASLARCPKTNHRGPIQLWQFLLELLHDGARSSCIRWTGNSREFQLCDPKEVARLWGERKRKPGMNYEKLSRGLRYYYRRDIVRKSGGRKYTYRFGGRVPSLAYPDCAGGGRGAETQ
# Method in brief: as §1
# [8] = target: T5, ELF3 (Homo sapiens, UniProt P78545 1-371); conditions: protein: recombinant; tags: N-terminal GST; dsDNA, one strand shown
# T5 sequence: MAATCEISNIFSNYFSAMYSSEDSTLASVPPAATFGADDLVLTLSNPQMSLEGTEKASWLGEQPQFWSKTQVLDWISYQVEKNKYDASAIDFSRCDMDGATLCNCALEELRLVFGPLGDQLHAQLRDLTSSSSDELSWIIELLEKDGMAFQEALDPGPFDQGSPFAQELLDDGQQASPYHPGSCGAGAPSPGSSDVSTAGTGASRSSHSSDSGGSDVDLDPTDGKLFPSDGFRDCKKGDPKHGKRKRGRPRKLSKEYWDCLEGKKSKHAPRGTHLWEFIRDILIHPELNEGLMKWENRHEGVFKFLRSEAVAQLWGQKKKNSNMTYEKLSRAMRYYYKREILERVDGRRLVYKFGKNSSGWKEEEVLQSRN
# Method in brief: as §1
# [9] = target: CRX (Homo sapiens, UniProt O43186 1-299); conditions: protein: recombinant; tags: N-terminal GST; dsDNA, one strand shown
# Method in brief: as §1
# [10] = target: ETV1 (Homo sapiens, UniProt P50549 1-477); conditions: protein: recombinant; tags: N-terminal GST; dsDNA, one strand shown
# Method in brief: as §1
# [11] = target: T6, ERF (Homo sapiens, UniProt P50548 1-548); conditions: protein: recombinant; tags: N-terminal GST; dsDNA, one strand shown
# T6 sequence: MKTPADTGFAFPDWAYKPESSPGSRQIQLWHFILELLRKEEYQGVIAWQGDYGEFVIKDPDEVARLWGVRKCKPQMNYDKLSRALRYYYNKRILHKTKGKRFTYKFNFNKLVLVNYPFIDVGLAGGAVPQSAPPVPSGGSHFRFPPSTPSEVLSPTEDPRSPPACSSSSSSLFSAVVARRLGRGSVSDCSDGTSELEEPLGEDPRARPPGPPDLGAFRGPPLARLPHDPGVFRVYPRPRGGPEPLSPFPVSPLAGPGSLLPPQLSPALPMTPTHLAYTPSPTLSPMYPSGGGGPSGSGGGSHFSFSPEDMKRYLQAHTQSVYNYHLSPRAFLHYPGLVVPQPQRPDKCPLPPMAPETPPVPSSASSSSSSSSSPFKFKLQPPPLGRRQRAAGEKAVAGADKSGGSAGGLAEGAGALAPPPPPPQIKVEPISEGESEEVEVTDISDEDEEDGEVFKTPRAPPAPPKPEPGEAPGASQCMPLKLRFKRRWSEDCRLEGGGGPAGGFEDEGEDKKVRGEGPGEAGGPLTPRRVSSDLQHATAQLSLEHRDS
# Method in brief: as §1
# [12] = target: T7, ETV3L (Homo sapiens, UniProt Q6ZN32 1-361); conditions: protein: recombinant; tags: N-terminal GST; dsDNA, one strand shown
# T7 sequence: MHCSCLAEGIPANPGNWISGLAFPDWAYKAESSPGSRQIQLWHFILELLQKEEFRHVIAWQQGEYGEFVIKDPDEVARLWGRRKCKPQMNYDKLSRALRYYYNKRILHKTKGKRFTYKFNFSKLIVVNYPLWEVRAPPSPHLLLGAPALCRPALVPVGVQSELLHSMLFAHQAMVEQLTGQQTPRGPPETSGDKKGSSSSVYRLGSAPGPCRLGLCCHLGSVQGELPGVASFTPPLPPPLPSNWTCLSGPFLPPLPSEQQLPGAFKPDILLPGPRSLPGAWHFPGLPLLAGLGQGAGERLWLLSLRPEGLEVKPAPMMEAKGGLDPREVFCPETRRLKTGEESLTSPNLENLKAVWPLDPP
# Method in brief: as §1
# [13] = target: T8, ETS2 (Homo sapiens, UniProt P15036 1-469); conditions: protein: recombinant; tags: N-terminal GST; dsDNA, one strand shown
# T8 sequence: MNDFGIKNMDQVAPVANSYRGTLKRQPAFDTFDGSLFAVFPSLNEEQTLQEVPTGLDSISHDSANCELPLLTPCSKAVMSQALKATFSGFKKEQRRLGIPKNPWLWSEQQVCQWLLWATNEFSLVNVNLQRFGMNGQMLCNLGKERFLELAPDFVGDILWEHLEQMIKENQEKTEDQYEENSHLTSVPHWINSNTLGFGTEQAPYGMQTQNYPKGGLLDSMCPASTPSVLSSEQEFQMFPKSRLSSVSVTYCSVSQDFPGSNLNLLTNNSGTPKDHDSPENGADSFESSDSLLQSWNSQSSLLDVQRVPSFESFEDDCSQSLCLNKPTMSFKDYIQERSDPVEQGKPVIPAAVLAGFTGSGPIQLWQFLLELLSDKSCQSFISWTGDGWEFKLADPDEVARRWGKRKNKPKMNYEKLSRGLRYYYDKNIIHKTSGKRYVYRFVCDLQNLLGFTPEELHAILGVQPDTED
# Method in brief: as §1
# [14] = target: T9, SPDEF (Homo sapiens, UniProt O95238 1-335); conditions: protein: recombinant; tags: N-terminal GST; dsDNA, one strand shown
# T9 sequence: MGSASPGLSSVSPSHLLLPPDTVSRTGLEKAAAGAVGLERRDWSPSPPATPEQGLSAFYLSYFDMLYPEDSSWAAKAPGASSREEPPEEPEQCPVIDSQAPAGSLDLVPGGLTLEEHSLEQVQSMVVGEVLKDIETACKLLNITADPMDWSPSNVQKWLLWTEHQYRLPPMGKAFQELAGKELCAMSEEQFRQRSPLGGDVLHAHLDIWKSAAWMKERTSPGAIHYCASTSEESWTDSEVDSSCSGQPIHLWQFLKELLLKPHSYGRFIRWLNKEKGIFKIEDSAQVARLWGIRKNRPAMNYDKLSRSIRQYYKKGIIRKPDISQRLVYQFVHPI
# Method in brief: as §1
# [15] = target: T10, ETV7 (Homo sapiens, UniProt Q9Y603 1-341); conditions: protein: recombinant; tags: N-terminal GST; dsDNA, one strand shown
# T10 sequence: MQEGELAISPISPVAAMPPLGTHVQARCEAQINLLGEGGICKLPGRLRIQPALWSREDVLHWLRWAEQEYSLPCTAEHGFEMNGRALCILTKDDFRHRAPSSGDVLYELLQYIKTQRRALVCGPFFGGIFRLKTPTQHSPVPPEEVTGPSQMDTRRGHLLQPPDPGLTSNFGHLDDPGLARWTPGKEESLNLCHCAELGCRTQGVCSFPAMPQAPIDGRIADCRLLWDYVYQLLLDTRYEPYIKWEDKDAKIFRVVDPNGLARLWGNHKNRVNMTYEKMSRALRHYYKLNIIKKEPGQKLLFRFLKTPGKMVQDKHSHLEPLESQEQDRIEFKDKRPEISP
# Method in brief: as §1
# [16] = target: T11, ELF5 (Homo sapiens, UniProt Q9UKW6-2 1-255); conditions: protein: recombinant; tags: N-terminal GST; dsDNA, one strand shown
# T11 sequence: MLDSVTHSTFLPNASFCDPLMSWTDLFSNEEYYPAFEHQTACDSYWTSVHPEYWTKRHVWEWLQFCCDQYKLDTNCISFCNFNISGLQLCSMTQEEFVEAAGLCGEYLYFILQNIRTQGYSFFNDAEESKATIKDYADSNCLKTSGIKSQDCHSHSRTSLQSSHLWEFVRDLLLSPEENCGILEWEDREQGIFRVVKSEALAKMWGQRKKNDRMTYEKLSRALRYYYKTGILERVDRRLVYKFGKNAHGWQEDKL
# Method in brief: as §1
# [17] = target: T12, ETV3 (Homo sapiens, UniProt P41162-2 1-143); conditions: protein: recombinant; tags: N-terminal GST; dsDNA, one strand shown
# T12 sequence: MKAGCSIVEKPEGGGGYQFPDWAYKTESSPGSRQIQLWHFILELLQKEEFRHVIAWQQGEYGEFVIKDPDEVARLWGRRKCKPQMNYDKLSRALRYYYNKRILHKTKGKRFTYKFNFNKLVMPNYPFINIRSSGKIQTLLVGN
# Method in brief: as §1
# [18] = target: ETV6 (Homo sapiens, UniProt P41212 1-452); conditions: protein: recombinant; tags: N-terminal GST; dsDNA, one strand shown
# Method in brief: as §1
# ETV1, sequence (P50549 whole entry): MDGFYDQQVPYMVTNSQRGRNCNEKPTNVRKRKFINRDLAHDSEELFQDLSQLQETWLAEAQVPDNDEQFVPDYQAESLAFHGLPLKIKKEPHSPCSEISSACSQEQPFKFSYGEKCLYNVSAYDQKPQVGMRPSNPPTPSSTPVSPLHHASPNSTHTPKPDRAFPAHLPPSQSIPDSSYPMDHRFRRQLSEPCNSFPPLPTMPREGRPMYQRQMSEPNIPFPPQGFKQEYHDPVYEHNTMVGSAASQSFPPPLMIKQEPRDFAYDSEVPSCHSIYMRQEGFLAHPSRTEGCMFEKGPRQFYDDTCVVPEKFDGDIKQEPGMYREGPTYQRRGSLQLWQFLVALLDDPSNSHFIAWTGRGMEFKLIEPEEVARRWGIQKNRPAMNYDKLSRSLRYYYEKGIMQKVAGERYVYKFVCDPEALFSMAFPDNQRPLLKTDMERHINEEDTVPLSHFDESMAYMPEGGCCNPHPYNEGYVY
# ELF4, sequence (Q99607 whole entry): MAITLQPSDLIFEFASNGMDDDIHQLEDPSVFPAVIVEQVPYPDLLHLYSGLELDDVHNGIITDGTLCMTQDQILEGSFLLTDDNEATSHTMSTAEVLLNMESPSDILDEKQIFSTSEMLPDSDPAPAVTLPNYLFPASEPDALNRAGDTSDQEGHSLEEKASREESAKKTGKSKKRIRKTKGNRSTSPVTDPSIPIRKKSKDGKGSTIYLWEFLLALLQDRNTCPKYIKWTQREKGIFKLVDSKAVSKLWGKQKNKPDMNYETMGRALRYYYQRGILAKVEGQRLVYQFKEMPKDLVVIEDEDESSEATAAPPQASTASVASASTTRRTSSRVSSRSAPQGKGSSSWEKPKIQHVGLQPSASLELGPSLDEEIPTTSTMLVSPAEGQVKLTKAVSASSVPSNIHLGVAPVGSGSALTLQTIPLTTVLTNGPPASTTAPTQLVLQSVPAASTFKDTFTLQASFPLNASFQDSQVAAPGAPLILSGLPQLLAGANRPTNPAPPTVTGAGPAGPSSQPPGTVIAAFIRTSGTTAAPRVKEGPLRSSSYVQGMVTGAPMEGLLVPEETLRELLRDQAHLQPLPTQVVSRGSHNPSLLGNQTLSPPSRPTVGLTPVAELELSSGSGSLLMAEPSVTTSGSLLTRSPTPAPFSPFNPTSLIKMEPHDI
# HSF1, sequence (Q00613 whole entry): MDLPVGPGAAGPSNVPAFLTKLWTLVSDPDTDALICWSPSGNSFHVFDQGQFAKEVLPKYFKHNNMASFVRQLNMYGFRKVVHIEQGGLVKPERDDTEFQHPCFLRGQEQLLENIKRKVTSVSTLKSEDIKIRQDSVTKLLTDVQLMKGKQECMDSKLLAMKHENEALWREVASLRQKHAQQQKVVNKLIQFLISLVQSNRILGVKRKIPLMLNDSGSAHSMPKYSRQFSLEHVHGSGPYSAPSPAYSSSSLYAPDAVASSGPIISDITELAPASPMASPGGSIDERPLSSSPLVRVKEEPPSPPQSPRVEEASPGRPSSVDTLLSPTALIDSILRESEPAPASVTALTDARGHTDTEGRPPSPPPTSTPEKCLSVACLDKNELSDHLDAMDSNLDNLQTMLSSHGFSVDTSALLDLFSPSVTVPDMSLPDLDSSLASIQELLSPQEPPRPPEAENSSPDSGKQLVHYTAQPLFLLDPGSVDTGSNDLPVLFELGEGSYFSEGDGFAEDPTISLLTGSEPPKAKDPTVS
# ETV5, sequence (P41161 whole entry): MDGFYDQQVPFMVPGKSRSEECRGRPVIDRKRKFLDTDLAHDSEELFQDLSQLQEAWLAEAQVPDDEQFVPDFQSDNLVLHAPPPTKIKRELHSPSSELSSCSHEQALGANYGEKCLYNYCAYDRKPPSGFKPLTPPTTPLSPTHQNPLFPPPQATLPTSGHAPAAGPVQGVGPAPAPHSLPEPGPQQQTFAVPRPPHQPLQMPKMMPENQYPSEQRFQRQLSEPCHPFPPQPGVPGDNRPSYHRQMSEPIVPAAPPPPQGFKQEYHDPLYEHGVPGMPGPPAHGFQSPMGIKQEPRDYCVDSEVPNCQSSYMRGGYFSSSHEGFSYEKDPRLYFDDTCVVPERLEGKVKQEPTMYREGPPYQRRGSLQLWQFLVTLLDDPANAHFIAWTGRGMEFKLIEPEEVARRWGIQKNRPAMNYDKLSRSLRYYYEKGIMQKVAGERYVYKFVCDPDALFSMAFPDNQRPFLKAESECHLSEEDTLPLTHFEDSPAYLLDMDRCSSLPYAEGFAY
# ETV6, sequence (P41212 whole entry): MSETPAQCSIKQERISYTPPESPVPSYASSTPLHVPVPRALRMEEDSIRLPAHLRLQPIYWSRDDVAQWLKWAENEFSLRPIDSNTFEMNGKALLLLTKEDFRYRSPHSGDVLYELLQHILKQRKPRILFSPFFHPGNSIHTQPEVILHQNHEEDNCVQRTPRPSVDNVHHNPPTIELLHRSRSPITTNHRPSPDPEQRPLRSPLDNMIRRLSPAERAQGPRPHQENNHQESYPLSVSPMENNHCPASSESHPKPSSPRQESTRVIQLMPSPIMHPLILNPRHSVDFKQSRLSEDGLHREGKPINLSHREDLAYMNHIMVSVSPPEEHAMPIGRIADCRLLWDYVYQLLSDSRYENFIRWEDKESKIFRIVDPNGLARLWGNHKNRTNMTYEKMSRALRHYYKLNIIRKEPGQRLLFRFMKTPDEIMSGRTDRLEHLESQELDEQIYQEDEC
# CRX, sequence (O43186 whole entry): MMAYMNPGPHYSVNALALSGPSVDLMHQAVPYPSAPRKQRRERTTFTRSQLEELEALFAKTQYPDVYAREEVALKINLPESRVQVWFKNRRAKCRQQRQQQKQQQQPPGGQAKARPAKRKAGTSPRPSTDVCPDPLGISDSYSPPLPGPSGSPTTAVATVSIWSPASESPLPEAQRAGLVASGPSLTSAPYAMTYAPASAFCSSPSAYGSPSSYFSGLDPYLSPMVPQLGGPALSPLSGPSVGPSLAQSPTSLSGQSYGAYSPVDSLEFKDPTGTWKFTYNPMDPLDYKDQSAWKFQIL
sequence,measurement,setting,value
TACACA,binding signal,[1],"1.21 fold enrichment (6-mer frequency, TF over GST control)"
same,binding signal,[2],"1.2 fold enrichment (6-mer frequency, TF over GST control)"
same,binding signal,[3],"1.05 fold enrichment (6-mer frequency, TF over GST control)"
same,binding signal,[4],"1.35 fold enrichment (6-mer frequency, TF over GST control)"
same,binding signal,[5],"1.2 fold enrichment (6-mer frequency, TF over GST control)"
same,binding signal,[6],"1.26 fold enrichment (6-mer frequency, TF over GST control)"
same,binding signal,[7],"1.12 fold enrichment (6-mer frequency, TF over GST control)"
same,binding signal,[8],"1.22 fold enrichment (6-mer frequency, TF over GST control)"
same,binding signal,[9],"1.09 fold enrichment (6-mer frequency, TF over GST control)"
same,binding signal,[10],"1.2 fold enrichment (6-mer frequency, TF over GST control)"
same,binding signal,[11],"1.24 fold enrichment (6-mer frequency, TF over GST control)"
same,binding signal,[12],"1.15 fold enrichment (6-mer frequency, TF over GST control)"
same,binding signal,[13],"1.16 fold enrichment (6-mer frequency, TF over GST control)"
same,binding signal,[14],"1.27 fold enrichment (6-mer frequency, TF over GST control)"
same,binding signal,[15],"1.19 fold enrichment (6-mer frequency, TF over GST control)"
same,binding signal,[16],"1.13 fold enrichment (6-mer frequency, TF over GST control)"
same,binding signal,[17],"1.13 fold enrichment (6-mer frequency, TF over GST control)"
same,binding signal,[18],"1.21 fold enrichment (6-mer frequency, TF over GST control)"
